From PubChem BioAssay come the findings set out here.

The source made the active and inactive calls.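 The calls were made as follows, unless noted: active = visual image review flags a hit and inhibition of aggregation exceeds 20%; inconclusive = visual hit but inhibition at or below 20%; inactive = no hit on visual image review.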

Test [1] is described as follows: inhibitors of TNFa-induced NFkB p65 translocation, primary screen, imaging, HUVEC, MLSMR starter and 10KST1 sets (AID 438;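 active = inhibition above 20% together with a positive visual image hit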;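 also: compound added about 3h40 before a 20 min TNFalpha stimulation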;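 as to inhibition: signal is the nuclear over cytoplasmic p65 intensity ratio per well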). The note with it: HUVEC TNFa-induced p65 nuclear translocation; cell count: measured here: nuclei count (cytotoxicity indicator), at 2.08 µM; inhibition: at 2 µM, stronger effect = higher value, 0% TNFa-plus-vehicle, 100% no-TNFa wells.
The nature of test [2]: inhibitors of mutant huntingtin aggregation, primary screen, imaging, exon1htt(103Q)mCFP cells, high-content imaging (AID 483).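 Also: compound exposure lasted 3 days before fixation.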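 As to nuclei count: percent of the per-plate median nuclei count of sample wells.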 Conditions: exon1htt(103Q)mCFP cell line, aggregate imaging, at 2 µM; inhibition of aggregation: stronger effect = higher value; nuclei count: measured here: cell count, toxicity.
The nature of test [3]: inhibitors of E-selectin induction by TNFa, primary screen, imaging, HUVEC, immunofluorescence, MLSMR starter and 10KST1 sets (AID 487;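 active = visually confirmed hit in the image check and inhibition above 20%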;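 as to inhibition: signal is fraction of cell area covered by stained E-selectin grains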;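 as to nuclei count: 100% = median nuclei count of all wells on the same plate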). The note with it: HUVEC TNFalpha-induced E-selectin immunofluorescence imaging, at 2 µM; inhibition: stronger effect = higher value; nuclei count: measured here: cell number, toxicity.
For test [4], the target named is Voltage-gated potassium channel subunit beta-2 (Rattus norvegicus) (UniProt P62483). Briefly: KvBeta enzyme negative modulators, primary screen, biochemical, NADPH fluorescence (AID 622;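 active = fluorescence slope higher than the sample average by over 3 SD, cut at about -0.22 in these data, passing the limit was not always enough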;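 also: slope of raw intensity against log time taken from 70 to 1610 s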). Conditions: recombinant KvBeta, 4-cyanobenzaldehyde reduction, at 10 µM, stronger effect = higher value.
Sequence of Voltage-gated potassium channel subunit beta-2 (Rattus norvegicus) (P62483 whole entry, looked up): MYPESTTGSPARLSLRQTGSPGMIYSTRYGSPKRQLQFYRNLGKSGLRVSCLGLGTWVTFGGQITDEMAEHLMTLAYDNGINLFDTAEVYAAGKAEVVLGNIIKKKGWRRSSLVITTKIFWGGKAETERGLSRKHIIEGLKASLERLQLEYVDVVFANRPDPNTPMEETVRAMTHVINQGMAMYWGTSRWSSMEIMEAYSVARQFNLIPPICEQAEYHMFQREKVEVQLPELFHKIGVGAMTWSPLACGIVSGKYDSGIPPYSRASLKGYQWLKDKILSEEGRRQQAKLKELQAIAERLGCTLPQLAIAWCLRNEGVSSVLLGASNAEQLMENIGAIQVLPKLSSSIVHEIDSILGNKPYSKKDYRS
The target is the same in test [5]. Briefly: KvBeta positive modulators, primary screen, biochemical, NADPH fluorescence (AID 623;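 active = NADPH fluorescence slope more negative than the mean of all samples by about 3 SD, 99.7% confidence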;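 also: fluorescence intensity change per second fitted from 20 to 320 s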). The note with it: Recombinant KvBeta, NADPH fluorescence decrease slope, 10 min; at 10 µM; stronger effect = lower value.
For test [6], the target named is Alpha-2C adrenergic receptor (Homo sapiens) (UniProt P18825). The experiment in a line: modulators of alpha2C/GIRK thallium flux, primary screen, cell-based, HEK293 alpha2C/GIRK1/2 (AID 624;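 active = fluorescence slope after compound addition differing from the mean of all screened samples at 99.7% confidence, in either direction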;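 also: slope of fluorescence ratio to pre-addition baseline per second over 15 to 24 s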). The note with it: thallium flux BTC fluorescence, at 10 µM, actives lie on both sides.
Sequence of Alpha-2C adrenergic receptor (Homo sapiens) (P18825 whole entry, looked up): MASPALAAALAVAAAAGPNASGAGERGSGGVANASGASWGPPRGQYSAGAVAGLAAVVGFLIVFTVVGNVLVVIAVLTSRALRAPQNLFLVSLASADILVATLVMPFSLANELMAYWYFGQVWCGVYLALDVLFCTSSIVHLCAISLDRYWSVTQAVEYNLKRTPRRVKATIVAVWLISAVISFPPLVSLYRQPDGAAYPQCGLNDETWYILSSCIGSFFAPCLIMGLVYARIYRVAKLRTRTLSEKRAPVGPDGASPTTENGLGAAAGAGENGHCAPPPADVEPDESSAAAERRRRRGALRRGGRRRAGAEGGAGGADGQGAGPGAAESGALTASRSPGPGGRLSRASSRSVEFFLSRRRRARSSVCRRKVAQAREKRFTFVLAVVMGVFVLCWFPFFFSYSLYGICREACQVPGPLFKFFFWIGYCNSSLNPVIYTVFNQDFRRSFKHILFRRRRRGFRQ
Test [7] can be described thus: inhibitors of Sendai virus-induced IRF3 signaling, primary screen, TLR/RLR signaling modifier project, cell-based, Sendai virus stimulus, luciferase, 10K MLSCN set (AID 602276;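 active = inhibition at or above 50% at 10 µM; inactive = inhibition below 50%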;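 also: firefly luciferase from ISG56 promoter only with Renilla not read in this screen; 0% = Sendai virus plus DMSO and 100% = medium plus DMSO without virus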). The note with it: HEK293 RL24 IRF3 luciferase reporter, at 10 µM, stronger effect = higher value.
A short description of test [8]: inhibitors of poly I:C-induced TLR3 signaling, primary screen, cell-based, poly I:C stimulus, luciferase, 10K MLSCN set (AID 602277;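 active = inhibition of the reporter signal at or above 50%; inactive = inhibition below 50%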). Conditions: HEK293-TLR3 RL24 IRF3 luciferase reporter, at 10 µM, stronger effect = higher value.

Turning to `Cn1c2c(c(=O)n(C)c1=O)C(CC(=O)Nc1ccccc1)C(=O)N2` (centres undefined), the cell count in test [1] came out at 604. Moreover, the inhibition in test [1] is -3.5% (inactive); in test [3], -81.2% (inactive); in test [7], 10.9% (inactive); in test [8] it was 22.4% (inactive). For the same compound, the inhibition of aggregation in test [2] is -2.9% (inactive). Further, the nuclei count was determined as 72% in test [2] and 152% in test [3]. In test [4], the fluorescence slope was -0.597 (inactive). For the same compound, in test [5], the NADPH fluorescence slope was -3.5e-05 (inactive). Also, the slope in test [6] was 0.00726 (inactive).

Consider `Cc1ccc(-c2nn3c(C)nnc3s2)cc1N`, for which the cell count in test [1] was 385. The inhibition was 7.5% (inactive) in test [1], 4.3% (inactive) in test [3], -7.7% (inactive) in test [7] and -47.2% (inactive) in test [8]. The inhibition of aggregation in test [2] was 9.7% (inactive). Also, the nuclei count was 82% in test [2] and 114% in test [3]. Moreover, the fluorescence slope in test [4] was -0.405 (inactive). The NADPH fluorescence slope in test [5] was -3e-05 (inactive). Further, the slope in test [6] was 0.00541 (inactive).

Take `CCC(CC)C(=O)Nc1cccc(C(=O)NCc2ccco2)c1`: the cell count in test [1] is 295. The inhibition was 2.3% (inactive) in test [1], -100% (inactive) in test [3], -5.68% (inactive) in test [7] and -18.7% (inactive) in test [8]. In addition, the inhibition of aggregation in test [2] is -17.4% (inactive). Further, the nuclei count is 107% in test [2] and 138% in test [3]. For the same compound, in test [4], the fluorescence slope was -0.428 (inactive). Besides, the NADPH fluorescence slope in test [5] is -1.2e-05 (inactive). The slope in test [6] was 0.00559 (inactive).

Take `O=C(O)c1cccn2c(=O)c3ccccc3nc12`: in test [1], the cell count was determined as 799. Moreover, the inhibition in test [1] was -2.3% (inactive); in test [3] it was -19.6% (inactive); in test [7], 8.6% (inactive); in test [8] it was 6.83% (inactive). For the same compound, the inhibition of aggregation in test [2] is -14.1% (inactive). Moreover, the nuclei count in test [2] was determined as 84.3%; in test [3], 126%. Further, in test [4], the fluorescence slope was -0.313 (inactive). Also, the NADPH fluorescence slope in test [5] is -2.6e-05 (inactive). For the same compound, the slope in test [6] is 0.0061 (inactive).

As to `Cc1ccc(C(c2sc3ncnn3c2O)N2CC(C)CC(C)C2)cc1` (centres undefined), the cell count in test [1] was 628. For the same compound, the inhibition in test [1] is -2.4% (inactive); in test [3], -22.9% (inactive); in test [7] it was 10.9% (inactive); in test [8] it was 35.9% (inactive). In test [2], the inhibition of aggregation is 14.8% (inactive). The nuclei count in test [2] was found to be 80.8%; in test [3] it was 101%. The fluorescence slope in test [4] was -0.58 (inactive). For the same compound, the NADPH fluorescence slope in test [5] is -5.6e-05 (inactive). Moreover, in test [6], the slope was 0.00795 (inactive).

On to `Cc1ccc(NC(=O)CN2CC(C)SC2=NC2CCCCC2)cc1` (centres undefined), for which the cell count in test [1] is 519. The inhibition in test [1] was 10.1% (inactive); in test [3], -38.8% (inactive); in test [7], 17.3% (inactive); in test [8] it was 13.9% (inactive). Further, in test [2], the inhibition of aggregation is -7.2% (inactive). Also, the nuclei count in test [2] was determined as 109%; in test [3] it was 112%. The fluorescence slope in test [4] is -0.514 (inactive). In addition, the NADPH fluorescence slope in test [5] was -4.1e-05 (inactive). In addition, the slope in test [6] is 0.00585 (inactive).

Turning to `COc1ccccc1N(CN1CCCC1=O)C(=O)c1c(F)cccc1Cl`, the cell count in test [1] came out at 370. Besides, the inhibition in test [1] is -0.3% (inactive); in test [3], -15.4% (inactive); in test [7], 12.3% (inactive); in test [8], 4.03% (inactive). The inhibition of aggregation in test [2] was 9.3% (inactive). Further, the nuclei count was 84.8% in test [2] and 91.8% in test [3]. In addition, the fluorescence slope in test [4] was -0.477 (inactive). Besides, the NADPH fluorescence slope in test [5] is -3.8e-05 (inactive). The slope in test [6] is 0.0058 (inactive).

`CC(C)(C)c1cc(CCC(=O)N2CCNCC2)c(C(C)(C)C)cc1O`: the cell count in test [1] amounted to 557. Further, the inhibition in test [1] is -31.3% (inactive); in test [3] it was -57% (inactive); in test [7] it was 13.9% (inactive); in test [8], 27.5% (inactive). In addition, the inhibition of aggregation in test [2] was 18.7% (inactive). The results for the nuclei count in test [2] and in test [3] were 102% and 101%, respectively. Further, the fluorescence slope in test [4] was -0.411 (inactive). In addition, the NADPH fluorescence slope in test [5] is -9e-05 (inactive). In test [6], the slope was 0.00515 (inactive).

Turning to `CCCc1c(O)nc(SCC(=O)NCCc2ccc(OC)c(OC)c2)[nH]c1=O`, the cell count in test [1] came to 581. Moreover, the inhibition is -10.8% (inactive) in test [1], 38.4% (inactive) in test [3], 13.2% (inactive) in test [7] and 13.9% (inactive) in test [8]. In addition, in test [2], the inhibition of aggregation was 5.3% (inactive). Further, the nuclei count is 73.8% in test [2] and 82.7% in test [3]. In test [4], the fluorescence slope is -0.486 (inactive). Besides, the NADPH fluorescence slope in test [5] is -3.3e-05 (inactive). In test [6], the slope was 0.00432 (inactive).

Regarding `COc1ccc(NC(=O)c2cc(C)on2)cc1OC`, in test [1], the cell count was determined as 377. The inhibition was 3.7% (inactive) in test [1], 22.1% (inactive) in test [3], 6.93% (inactive) in test [7] and -8.62% (inactive) in test [8]. The inhibition of aggregation in test [2] was -26.4% (inactive). Moreover, the figures for the nuclei count in test [2] and in test [3] were 111% and 106%, respectively. Besides, in test [4], the fluorescence slope was -0.624 (inactive). For the same compound, the NADPH fluorescence slope in test [5] is -3.2e-06 (inactive). In addition, the slope in test [6] is 0.00386 (inactive).

With `CCOC(=O)N1CCN(S(=O)(=O)c2ccc(F)c(C(=O)Nc3cc(C)cc(C)c3)c2)CC1`, the cell count in test [1] came to 578. Besides, the inhibition in test [1] was -19.7% (inactive); in test [3], -87% (inactive); in test [7], 1.83% (inactive); in test [8] it was 14.3% (inactive). In test [2], the inhibition of aggregation is 16.1% (inactive). Moreover, the results for the nuclei count in test [2] and in test [3] were 62.7% and 111%, respectively. Further, the fluorescence slope in test [4] was -0.393 (inactive). In addition, the NADPH fluorescence slope in test [5] is -1.2e-05 (inactive). The slope in test [6] is 0.00302 (inactive).

`CCCOc1ccccc1C1CC(=O)Nc2cc3c(cc21)OCCO3` (centres undefined): the cell count in test [1] is 647. For the same compound, the inhibition in test [1] is 4.9% (inactive); in test [3] it was 29.7% (inactive); in test [7] it was -3.13% (inactive); in test [8], 78% (active). In test [2], the inhibition of aggregation was 6.6% (inactive). For the same compound, the nuclei count was 39.3% in test [2] and 97.2% in test [3]. Moreover, the fluorescence slope in test [4] was -0.628 (inactive). Also, the NADPH fluorescence slope in test [5] is -2e-05 (inactive). Besides, the slope in test [6] is 0.00236 (inactive).

Take `CC(C)Oc1cc2oc(=O)c3c(c2cc1Cl)CCC3`: in test [1], the cell count stood at 385. Also, the inhibition in test [1] was 0.8% (inactive); in test [3], -10.2% (inactive); in test [7], -1.44% (inactive); in test [8], -17.4% (inactive). Moreover, in test [2], the inhibition of aggregation was -21.6% (inactive). Also, the nuclei count amounted to 56.6% in test [2] and 96.1% in test [3]. Moreover, in test [4], the fluorescence slope is -0.445 (inactive). In addition, the NADPH fluorescence slope in test [5] is 2.2e-05 (inactive). The slope in test [6] is 0.00687 (inactive).

Consider `COc1ccc(C(NC(=O)C(C)(C)C)NC(=O)C(C)(C)C)cc1`, for which the cell count in test [1] worked out at 364. Further, the inhibition is 3% (inactive) in test [1], -52.8% (inactive) in test [3], 4.79% (inactive) in test [7] and 9.47% (inactive) in test [8]. Moreover, the inhibition of aggregation in test [2] is 0.4% (inactive). Further, the nuclei count in test [2] is 106%; in test [3], 102%. Also, the fluorescence slope in test [4] is -0.618 (inactive). The NADPH fluorescence slope in test [5] is -1e-05 (inactive). In test [6], the slope is 0.00914 (inactive).
